Test results reported in PubChem BioAssay (NCATS).
Inconclusive results are not listed. Activity calls are given as the source filed them. Unless noted, calls follow the shape of the dose curve; as a rule, active = well fitted curve in the direction sought with a large enough effect; inconclusive = small, poorly fitted or top-dose-only effect, or another doubt; inactive = no such curve, though single readings can be large; an effect the other way counts as inactive or inconclusive.

Tests used:
[1] = Cell Viability - BJ (AID 421; calls by dose curve;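 also: potency is read from the fitted curve at half-maximal effect; cells exposed to compound for 40 hours at 37 °C before readout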); conditions: BJ fibroblast viability, qHTS
Procedure, shortened: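 Normal human BJ foreskin fibroblasts, 1500/well in complete medium, treated 40 hr at 37 °C. Cellular ATP by CellTiter-Glo luminescence; normalized to DMSO and 100 uM tamoxifen, AC50 from Hill fit.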

[2] = Cell Viability - Jurkat (AID 426;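 active = dose-dependent loss of cell ATP signal giving a full or clear fitted curve, ranked by lower potency value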; also: potency is read from the fitted curve at half-maximal effect); conditions: qHTS
Procedure, shortened: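 Luminescent ATP read-out (CellTiter-Glo, 20 min at room temperature) after 40 hr compound exposure at 37 °C of Jurkat E6-1 cells, 5000/well. Decreased ATP taken as cytotoxicity; AC50 from standard Hill equation.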

[3] = Cell Viability - Hek293 (AID 427;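 active = compounds whose dose-response curve shows a full or clear partial loss of cell viability, called from curve shape rather than a numeric limit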;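 also: potency is read from the fitted curve at half-maximal effect; cells exposed to compound for 40 hours at 37 °C before reading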); conditions: qHTS
Procedure, shortened: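 HEK293 cells in complete medium were exposed to compound for 40 hr at 37 °C, then cellular ATP was read by CellTiter-Glo luminescence. Data were normalized to DMSO (basal) and 100 uM tamoxifen (100% inhibition), and AC50 came from Hill fits.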

[4] = Cell Viability - HepG2 (AID 433; calls by dose curve;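 also: potency is read from the fitted curve at half-maximal effect; potency for ATP loss meaning cytotoxicity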); conditions: qHTS
Procedure, shortened: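 Cytotoxicity is scored as loss of intracellular ATP in HepG2 cells exposed to compounds for 40 h. Concentration-response curves, normalized to DMSO and 100 uM tamoxifen, give AC50 values.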

[5] = Cell Viability - MRC5 (AID 434; calls by dose curve;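 also: potency is read from the fitted curve at half-maximal effect; potency reflects cytotoxicity seen as loss of intracellular ATP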); conditions: MRC5 lung fibroblast viability, qHTS
Procedure, shortened: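 Decrease in intracellular ATP, quantified by luciferase light output, reflects compound toxicity toward MRC5 cells exposed for 40 hr in complete culture medium. Concentration-response curves, scaled between DMSO and 100 uM tamoxifen, gave AC50 values.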

[6] = Cell Viability - SK-N-SH (AID 435; calls by dose curve; also: potency is read from the fitted curve at half-maximal effect); conditions: SK-N-SH neuroblastoma cell viability qHTS
Procedure, shortened: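 Cells seeded at 1500 per well and incubated 5 hr at 37 °C. Compound added, then 40 hr at 37 °C. CellTiter-Glo added, 20 min at room temperature, luminescence read.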

[7] = target: Mitogen-activated protein kinase 10 (Mus musculus) (UniProt Q61831); assay: JNK3 AlphaScreen Assay (AID 530; active = well fitted curve in either direction with a large enough effect, not every such curve was filed as active;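 also: kinase came from lysate of stimulated human HepG2 cells; signal reports phosphorylation of biotinylated GST-cJun 1-79 at Ser73 with 10 µM ATP; % is scaled to controls: 0 for no effect and ±100 for the full control effect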)
Procedure, shortened: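 Biotinylated GST-cJun(1-79) served as substrate for JNK3 in HepG2 lysates stimulated with IL-1beta and TNF-alpha. ATP was 10 uM final, pH 7.6. Ser73 phosphorylation was quantified by AlphaScreen (680 nm excitation).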

[8] = Cell Viability - N2a (AID 540); conditions: N2a mouse neuroblastoma cell viability; activity change, negative = cytotoxicity: at 92.2 µM (top of the series);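 also: plate controls were DMSO alone for no effect and tamoxifen control for full effect; nearly all actives have a fitted effect of over 45% in size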
Procedure, shortened: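 N2a mouse neuroblastoma, 1500 cells/well, 5 hr settle; compound 40 hr, 37 °C; CellTiter-Glo 20 min RT; luminescence; Hill-fit AC50.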

[9] = Cell Viability - NIH 3T3 (AID 541); conditions: NIH 3T3 cell viability, qHTS; activity change, negative = cytotoxicity: at 92.2 µM (top of the series);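 also: plate controls were DMSO alone for no effect and tamoxifen positive control for full effect; nearly all actives have a fitted effect of over 25% in size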
Procedure, shortened: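 qHTS format; 40 hr compound exposure, 37 °C; CellTiter-Glo luminescence (cellular ATP) read-out after 20 min at RT. Decrease in ATP = cytotoxicity; AC50 from standard Hill fit.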

[10] = Cell Viability - HUV-EC-C (AID 542); also: % is scaled to controls: 0 for no effect and ±100 for the full control effect; nearly all actives have a fitted effect of over 35% in size
Procedure, shortened: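 Luminescent ATP read-out (CellTiter-Glo, 20 min room temperature) after 40 hr compound treatment of HUV-EC-C cells at 37 °C. Concentration-response data fitted with the standard Hill equation to give AC50; tamoxifen and doxorubicin served as positive controls.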

[11] = Cell Viability - H-4-II-E (AID 543); also: % is scaled to controls: 0 for no effect and ±100 for the full control effect; nearly all actives have a fitted effect of over 35% in size
Procedure, shortened: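 qHTS, rat hepatoma H-4-II-E, 1500 cells/well; 40 hr compound exposure, 37 °C; CellTiter-Glo ATP luminescence after 20 min RT; AC50 by standard Hill fit.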

[12] = Cell Viability - SH-SY5Y (AID 544); also: nearly all actives have a fitted effect of over 55% in size
Procedure, shortened: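 SH-SY5Y, 1500 cells/well, 5 hr pre-incubation 37 °C; cpd 40 hr 37 °C; CellTiter-Glo 20 min RT; luminescence (ATP) read. qHTS concentration-response, Hill fit → AC50. Tamoxifen, doxorubicin as positive controls.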

[13] = Cell Viability - Renal Proximal Tubule (AID 545); conditions: renal proximal tubule cells viability, primary cells of rat origin; at 91.7 µM (top of the series); also: nearly all actives have a fitted effect of over 40% in size
Procedure, shortened: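 Cytotoxicity is scored as a concentration-dependent drop in cellular ATP in primary rat renal proximal tubule cells exposed for 40 hr. AC50 derives from Hill modelling.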

[14] = Cell Viability - Mesenchymal (AID 546); conditions: mesenchymal cells viability, qHTS; activity change, negative = cytotoxicity: at 91.7 µM (top of the series);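 also: cells exposed to compound for 40 hours before reading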
Procedure, shortened: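 In this qHTS cytotoxicity format, glomerulus-derived human mesenchymal kidney cells received compound for 40 hr, then luciferase-based ATP quantitation. Concentration-response data were fitted with the Hill equation.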

[15] = Cellular Toxicity (caspase-3) HepG2 (AID 654);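 also: cells exposed to compound for 16 hours before reading; 0% = DMSO alone and 100% = caspase signal from 100 µM tamoxifen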
Procedure, shortened: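 Luminescent Caspase-Glo 3/7 readout after 16 hr compound exposure of human hepatocellular carcinoma HepG2 cells at 37 °C; qHTS concentration-response, normalized DMSO = 0%, 100 uM tamoxifen = 100%; AC50 by standard Hill equation.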

[16] = Cellular Toxicity (caspase-3) Jurkat (AID 655); conditions: Jurkat caspase-3 activation, luminescence, DMSO = 0%, tamoxifen = 100%; at 92.2 µM (top of the series);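 also: cells exposed to compound for 16 h at 37 °C before reading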
Procedure, shortened: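 Caspase 3/7 activation is scored as increased luminescence in Jurkat cells cultured with compound for 16 hours in complete medium. AC50 values come from Hill fits of qHTS concentration-response data normalized to DMSO and 100 uM tamoxifen controls.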

[17] = Cellular Toxicity (caspase-3) HUV-EC-C (AID 656)
Procedure, shortened: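 Read-out: luminescence proportional to caspase 3/7 activity, measured 20 min after adding Caspase-Glo 3/7 reagent. Cells (HUV-EC-C) had received compound for 16 hr at 37°C. Increases relative to DMSO and 100 uM tamoxifen gave concentration-response AC50 values.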

[18] = Cellular Toxicity (caspase-3) SHSY5Y (AID 657)
Procedure, shortened: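 Cells plated and incubated 5 h at 37 °C, dosed over a concentration range, incubated 16 h, then given Caspase-Glo 3/7 reagent for 1 h at room temperature before luminescence reading. Staurosporine (10 uM) defined full stimulation.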

[19] = Cellular Toxicity (caspase-3) MRC-5 (AID 659);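 also: 0% = DMSO basal and 100% = 10 µM staurosporine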
Procedure, shortened: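 Apoptosis readout in MRC-5 cells: luciferase light generated after caspase 3/7 cleaves a peptide-aminoluciferin substrate, measured post 16 hr compound incubation at 37 °C.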

[20] = Cellular Toxicity (caspase-3) Mesangial (AID 660);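 also: cells exposed to compound for 16 h before the caspase read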
Procedure, shortened: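 Luminescent Caspase-Glo 3/7 readout (aminoluciferin substrate cleavage, 20 min RT) after 16 h compound exposure at 37 °C of normal human mesangial cells. Signal increase normalized between DMSO basal and 100 uM tamoxifen; Hill-equation AC50.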

[21] = Cellular Toxicity (caspase-3) SK-N-SH (AID 661);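 also: 0% = DMSO basal and 100% = 10 µM staurosporine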
Procedure, shortened: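 Luminescent Caspase-Glo 3/7 read-out after 16 hr compound exposure of SK-N-SH neuroblastoma cells at 37 °C. Signal increase normalized to DMSO (basal) and 10 uM staurosporine (100%); AC50 from Hill equation fits of qHTS concentration-response data.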

[22] = Cellular Toxicity (caspase-3) H-4-II-E (AID 663); conditions: Potency: caspase-3 activation;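 also: cells exposed to compound for 16 hr before readout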
Procedure, shortened: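 Caspase 3/7 activation measured in H-4-II-E cells in complete culture medium after 16 hr treatment at 37 °C, using luciferase-coupled substrate readout; AC50 values come from Hill-equation fits of normalized concentration-response data.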

[23] = Cellular Toxicity (caspase-3) Hek293 (AID 664);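 also: cells exposed to compound for 16 h at 37 °C before readout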
Procedure, shortened: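 Luminescent Caspase-Glo 3/7 readout (aminoluciferin release) in HEK293 cells after 16 h compound treatment, 37 °C. Normalization: DMSO = basal, 100 uM tamoxifen = 100% stimulation. Concentration-response fitted with standard Hill equation for AC50.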

[24] = Cellular Toxicity (caspase-3) N2a (AID 665);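 also: compound exposure lasted 16 h at 37 °C before readout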
Procedure, shortened: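 Luminescent Caspase-Glo 3/7 readout in N2a mouse neuroblastoma cells after 16 h compound exposure at 37 °C. Signal scaled to DMSO (basal) and 10 uM staurosporine (100%). Concentration-response fitted with Hill equation for AC50.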

[25] = Cellular Toxicity (caspase-3) NIH 3T3 (AID 666);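 also: 0% = DMSO basal and 100% = 100 µM tamoxifen stimulation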
Procedure, shortened: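 NIH 3T3, 1000 cells/well, 5 hr settle then 16 hr compound at 37°C; Caspase-Glo 3/7, 20 min RT, luminescence. DMSO = basal, 100 uM tamoxifen = 100%. Hill-equation AC50, qHTS.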

[26] = Cellular Toxicity (caspase-3) Renal Proximal Tubule (AID 667);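 also: cells exposed to compound for 16 hours at 37 °C before detection; 0% = DMSO basal and 100% = 10 µM staurosporine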
Procedure, shortened: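 In qHTS format, rat primary proximal tubule cells seeded at 1000 per well are exposed to compounds for 16 hours at 37 °C. An increase in Caspase-Glo 3/7 luminescence indicates caspase activation.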

[27] = Cell Viability - LYMP2-001 (AID 921);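 also: cells exposed to compound for 24 h at 37 °C; 0% = DMSO only and full inhibition = tetraoctylammonium bromide control wells; nearly all actives have a fitted effect of over 70% in size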
Procedure, shortened: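 qHTS, 1536-well; lymphoblastoid cells, 24 hr compound, 37 C; ATP by CellTiter-Glo, 30 min RT; luminescence; Hill-fit AC50.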

[28] = MultiTox-Fluor Cytotoxicity Assay - LYMP1-001 - Dead Cells (AID 946);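 also: 0% = DMSO and 100% = tetraoctylammonium bromide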
Procedure, shortened: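 LYMP1-001 lymphoblastoid cells (2500/well) treated 16 h at 37 C. Dead-cell protease cleavage of bis-AAF-R110 read at Ex/Em 485/520. Normalized to DMSO and 15 uM tetraoctylammonium bromide; AC50 from Hill fits.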

[29] = MultiTox-Fluor Cytotoxicity Assay - LYMP1-001 - Live Cells (AID 947);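 also: 0% = DMSO only and full inhibition = tetraoctylammonium bromide control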
[30] = Cell Viability - LYMP1-002 - Assay at 16 hr (AID 948);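 also: 0% = DMSO alone and full effect = 92 µM tetraoctylammonium bromide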
Procedure, shortened: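 Acute cytotoxicity is scored as a concentration-dependent fall in intracellular ATP in a human lymphoblastoid line (LYMP1-002) after 16 hr compound exposure at 37 C, measured by luciferase luminescence.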

[31] = MultiTox-Fluor Cytotoxicity Assay - LYMP1-002 - Live Cells (AID 955); also: % is scaled to controls: 0 for no effect and ±100 for the full control effect
Procedure, shortened: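 LYMP1-002 lymphoblastoid cells; 2500 cells/well; 16 hr compound exposure, 37 C; MultiTox-Fluor reagent 60 min RT; live-cell fluorescence Ex/Em=405/510; qHTS concentration-response, Hill-equation AC50; tetraoctylammonium bromide positive control.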

[32] = MultiTox-Fluor Cytotoxicity Assay - LYMP1-003 - Dead Cells (AID 961);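 also: 0% = DMSO and 100% = tetraoctylammonium bromide; nearly all actives have a fitted effect of over 70% in size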
Procedure, shortened: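 LYMP1-003 human lymphoblastoid cells (2500/well) exposed to compound 16 h at 37 C in complete medium; dead-cell protease read with bis-AAF-R110 fluorescence (Ex/Em 485/520) after 60 min at room temperature. Normalized to DMSO and 15 uM tetraoctylammonium bromide; AC50 from Hill fit.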

[33] = MultiTox-Fluor Cytotoxicity Assay - LYMP1-003 - Live Cells (AID 962);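 also: 0% = DMSO only and full loss = 92 µM tetraoctylammonium bromide; cytotoxic hits lower the live-cell protease signal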
Procedure, shortened: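 Readout: live-cell fluorescence (Ex/Em=405/510) from GF-AFC cleavage after 60 min MultiTox-Fluor reagent at room temperature. Lymphoblastoid LYMP1-003 cells, 16 hr compound treatment, 37 C. Concentration-response fitted to standard Hill equation for AC50.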

[34] = Cell Viability - LYMP1-003 - Assay at 24 hr (AID 963);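 also: plate controls were DMSO only for no effect and tetraoctylammonium bromide positive control for full effect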
Procedure, shortened: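 CellTiter-Glo luminescence (intracellular ATP) read after 24 hr, 37 C compound exposure of 2500 LYMP1-003 human lymphoblastoid cells/well in complete medium; qHTS concentration series; AC50 via standard Hill equation.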

[35] = Cell Viability - LYMP1-003 - Assay at 40 hr (AID 964); also: % is scaled to controls: 0 for no effect and ±100 for the full control effect; nearly all actives have a fitted effect of over 60% in size
Procedure, shortened: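 LYMP1-003 lymphoblastoid cells, 2500/well; 5 hr preincubation, 40 hr compound exposure, 37 C; CellTiter-Glo 30 min RT; luminescence; Hill-fit AC50. Positive control tetraoctylammonium bromide.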

[36] = Cell Viability - LYMP2-003 (AID 965);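 also: cells exposed to compounds for 24 h before reading; 0% = DMSO only and full effect = 92 µM tetraoctylammonium bromide; nearly all actives have a fitted effect of over 50% in size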
Procedure, shortened: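 Acute cytotoxicity is scored as a concentration-dependent drop in intracellular ATP, measured by luciferase luminescence in human lymphoblastoid cells treated for 24 hours at 37 C. AC50 values derive from Hill-equation modelling.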

[37] = Cell Viability - LYMP2-009 (AID 968);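 also: cells exposed to compound for 24 h at 37 °C; 0% = DMSO alone and the full-kill end = tetraoctylammonium bromide at 92 µM; nearly all actives have a fitted effect of over 55% in size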

C[C@H](CCC(=O)O)[C@H]1CC[C@H]2[C@@H]3CC[C@@H]4C[C@H](O)CC[C@]4(C)[C@H]3CC[C@]12C
inactive: Potency [1] > 92 µM | Potency [2] > 92 µM | Potency [3] > 92 µM | Potency [4] > 92 µM | Potency [5] > 92 µM | Potency [6] > 92 µM | Potency [7] | activity change, negative = cytotoxicity [8] 2.31% | Potency [9] | outcome [10] | Potency [11] | Potency [12] | activity change, negative = cytotoxicity [13] -4.96% | activity change, negative = cytotoxicity [14] 15.4% | outcome [15] | caspase-3 activation [16] -0.354% | outcome [17] | outcome [18] | outcome [19] | outcome [20] | outcome [21] | Potency [22] | outcome [23] | outcome [24] | outcome [25] | outcome [26] | Potency [27] | Potency [28] | Potency [29] | Potency [30] | Potency [31] | Potency [32] | Potency [33] | Potency [34] | Potency [35] | Potency [36] | Potency [37]
